FBW7 activator: FBW7 E3 ligase activators, primary screen, biochemical, AlphaScreen, human; F-box/WD repeat-containing protein 7 (Homo sapiens), Q969H0; AlphaScreen FBW7–phospho-cyclin E peptide binding, activator screen; normalized activity (activation), % at 26.1 µM; hit rate 0.13% among 650,000; AID 1259310, 2017; in the data active means normalized activity above about 1.9%;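 further: purified mutant Fbw7 with reduced substrate affinity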
MITF inh: MITF inhibitors, primary screen, biochemical, AlphaScreen, human; Microphthalmia-associated transcription factor (Homo sapiens), O75030; AlphaScreen MITF homodimerization, bead proximity signal; inhibition, % at 2.6 µM; hit rate 0.91% among 650,000; in the data active means inhibition above about 50%
TEAD-YAP block: TEAD-YAP interaction inhibition, primary screen, TEAD-YAP interaction inhibitor project, luminescence, HEK-TIYL cells. TEAD-Gal4/YAP UAS-luciferase luminescence. inhibition, % at 9.12 µM. hit rate 1.4% among 640,000. AID 1259422, 2018; in the data active means inhibition above about 32%
GPR151 activ: activators of human GPR151, primary screen, cell-based, PathHunter beta-arrestin, luminescence; G-protein coupled receptor 151 (Homo sapiens), Q8TDV0; PathHunter beta-arrestin GPR151 cells; activation, % at 11.2 µM; hit rate 1% among 650,000; in the data active means activation above about 4.9%
Target sequence (Q8TDV0 whole entry, looked up): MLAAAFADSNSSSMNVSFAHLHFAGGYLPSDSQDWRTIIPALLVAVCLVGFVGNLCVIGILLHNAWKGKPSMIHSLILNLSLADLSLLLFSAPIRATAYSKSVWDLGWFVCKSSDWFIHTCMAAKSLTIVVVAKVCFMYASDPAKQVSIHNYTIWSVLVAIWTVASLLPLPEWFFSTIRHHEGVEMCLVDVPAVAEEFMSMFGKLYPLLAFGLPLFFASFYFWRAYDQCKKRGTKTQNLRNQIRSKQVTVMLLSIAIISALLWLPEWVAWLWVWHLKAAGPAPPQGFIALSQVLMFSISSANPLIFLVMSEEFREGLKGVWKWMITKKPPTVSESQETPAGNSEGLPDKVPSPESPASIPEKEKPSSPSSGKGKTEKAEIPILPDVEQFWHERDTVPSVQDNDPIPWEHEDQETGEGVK
GPR151 confirm: GPR151 activators, triplicate retest, confirmation, cell-based, PathHunter beta-arrestin, luminescence. activation, % at 11.2 µM. 6,700 tested, under 10 active. GPR151 PathHunter beta-arrestin cells, 90 min; % of EA-reagent control over plate median. shares compounds with GPR151 activ;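 active means mean percent activation across replicates above the confirmation screen cutoff of 4.91%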
GPR119 ag: GPR119 activators in beta-arrestin cells, counter-screen for GPR151 activator project, cell-based, PathHunter beta-arrestin, luminescence, triplicate; shares compounds with GPR151 activ; 90 min; 0 = compound-well median, 100 = enzyme-acceptor control; activation, % at 11.2 µM; hit rate 0.3% among 6,700;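 active means mean percent activation in the counterscreen above 29.09%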;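 further: counterscreen on off-target GPR119 to flag nonselective hits from the GPR151 activator screen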
Large screens that a line does not name were inactive (follow-up assays come after a bar, where shown). Only some compounds are listed: those with a hit (about 3.5% of all), similar ones and a draw of the others.

COc1cccc(NC(=O)Cn2cc(C(=O)c3ccccc3)c(=O)c3cc(Cl)ccc32)c1	none
CC(=O)CCN1C(=O)C(=O)c2cc(Br)ccc21	none
NC1=NC(=O)C(CC(=O)NC2CCCCC2)S1 (configuration not stated)	none
CC1(C)CC(=O)N(CC(=O)Nc2ccc(F)cc2)c2ccccc2S1(=O)=O	none
O=S(=O)(NN=C1CCCCCC1)c1ccccc1	GPR151 activ 15 | GPR151 confirm inactive | GPR119 ag inactive
OCCC1CN(Cc2ccncc2)CCN1Cc1ccccc1F (configuration not stated)	GPR151 activ 6.6 | GPR151 confirm inactive | GPR119 ag inactive
Cc1sc2nc(C(C)C)n3c(SCC(=O)NNC(=O)C(C)C)nnc3c2c1C	GPR151 activ 7.4 | GPR151 confirm inactive | GPR119 ag inactive
COc1cc2c(cc1OC)[C@@H](c1ccccc1)CN(C)CC2	GPR151 activ 7.5 | GPR151 confirm inactive | GPR119 ag inactive
Cc1ccc2[nH]c3c(c2c1)CCCC3NC(=O)CCl (configuration not stated)	TEAD-YAP block 88, GPR151 activ 7.3 | GPR151 confirm inactive | GPR119 ag inactive
O=C(CCc1ccccc1)N/N=C/c1ccccc1O	GPR151 activ 5.9 | GPR151 confirm inactive | GPR119 ag inactive
CC(=O)Nc1ccc(NC(=O)c2cc3c(=O)n4ccccc4nc3n2C)cc1	none
COC(=O)c1cc(OC)c(OC)cc1NC(=O)c1cc(Cl)ccc1Cl	GPR151 activ 6.3 | GPR151 confirm inactive | GPR119 ag inactive
CCSC1=C(C#N)C(c2ccc(O)cc2)CC(=O)N1 (configuration not stated)	GPR151 activ 6.2 | GPR151 confirm inactive | GPR119 ag inactive
COCCCNc1nc2c(S(=O)(=O)c3ccccc3)nnn2c2ccsc12	GPR151 activ 6.5 | GPR151 confirm inactive | GPR119 ag inactive
Cc1cccc(NC(=O)Nc2nnc(N3CCCCC3)s2)c1	GPR151 activ 5.6 | GPR151 confirm inactive | GPR119 ag inactive
COc1ccc(OCC(=O)NNC(=O)c2ccncc2)cc1	none
Cc1ccc2oc(-c3cccc(NC(=S)NC(=O)c4ccc(Cl)cc4)c3C)nc2c1	GPR151 activ 5.3 | GPR151 confirm inactive | GPR119 ag inactive
CC(C)(C)C1=Nc2ccccc2NC(=O)C1	none
C#CCOc1ccc(/C=C2/C(=O)ON=C2C)cc1OC	none
COc1cc(OC)cc(C(=O)N2CCN(Cc3cc(OC)c(OC)cc3OC)CC2)c1	none
CC(C)Cn1c(SCc2ccc([N+](=O)[O-])cc2)nnc1-c1ccncc1	GPR151 activ 5.9 | GPR151 confirm inactive | GPR119 ag inactive
CCCCNCCOCCOc1cccc(Br)c1	none
CCCNc1cc(Nc2nccc3ccccc23)nc(N)n1	none
Cc1ccc(C)c(OCCN2CCNCC2)c1	GPR151 activ 9.0 | GPR151 confirm inactive | GPR119 ag inactive
CCCc1cc(C(=O)Nc2ccc(OC)cc2OC)no1	GPR151 activ 17 | GPR151 confirm inactive | GPR119 ag inactive
O=C(O)c1ccccc1N=Nc1ccc(O)c2ncccc12	none
Cc1nc2sccn2c1CN1CCCC(CO)(Cc2cccc(Cl)c2)C1 (configuration not stated)	TEAD-YAP block 42.0, GPR151 activ 5.0 | GPR151 confirm inactive | GPR119 ag inactive
CCOc1ccc(-n2c(=O)c3sccc3n(CC(=O)N(CC)CC)c2=O)cc1	none
COCc1ccc(CN2CCCC(N(C)CCc3ccccc3)C2)o1 (configuration not stated)	GPR151 activ 5.1 | GPR151 confirm inactive | GPR119 ag inactive
COc1ccc(NC(=O)c2ccc(N3C(=O)c4cccc([N+](=O)[O-])c4C3=O)cc2)cc1	none
COCCNC(=O)c1ccc(OC)cc1	GPR151 activ 4.9 | GPR151 confirm inactive | GPR119 ag inactive
CC1C2CCCN2CCN1Cc1cccc([N+](=O)[O-])c1 (configuration not stated)	GPR151 activ 9.7 | GPR151 confirm inactive | GPR119 ag inactive
O=[N+]([O-])c1ccccc1OCCOc1cccc2cccnc12	none
COc1ccc(-c2noc(CN3CCN(c4ccccc4)CC3C)n2)c(OC)c1OC (configuration not stated)	GPR151 activ 4.9 | GPR151 confirm inactive | GPR119 ag inactive
COCC(=O)NCC1CCC2(CCN(C/C(C)=C/c3ccccc3)CC2)O1 (configuration not stated)	GPR151 activ 5.1 | GPR151 confirm inactive | GPR119 ag inactive
Nc1c2c(nc3c1CCC3)CCCC2	GPR151 activ 5.0 | GPR151 confirm inactive | GPR119 ag inactive
COc1ccc(-n2nc(C(=O)NCCCN3CCN(c4cccc(Cl)c4)CC3)c3ccccc3c2=O)cc1Cl	none
Cc1nc(Nc2ccc(N(C)C)cc2)nc(Nc2ccc(N(C)C)cc2)c1[N+](=O)[O-]	GPR151 activ 10 | GPR151 confirm inactive | GPR119 ag inactive
Cc1ccc(-n2c(N3CCOCC3)n[nH]c2=S)cc1	none
N#Cc1c(-c2ccccc2)cc(-c2cccc(Br)c2)nc1SCC(=O)Nc1ccc(Br)cc1	none
O=C(CCC(=O)N(CC(=O)NC1CCCCC1)C1CCCC1)Nc1nccs1	none
CCOc1ccc(NC(=O)CN(c2cccc(C)c2C)S(=O)(=O)c2ccccc2)cc1	none
O=[N+]([O-])c1c(N2CCCCC2)ncnc1N1CCCCC1	none
CN(Cc1ccc(OCC(O)CN2CCc3ccccc3C2)cc1)Cc1nccs1 (configuration not stated)	GPR151 activ 5.6 | GPR151 confirm inactive | GPR119 ag inactive
O=C1CCC(CCC(=O)N2Cc3ccccc3OC(c3ccccc3)C2)=NN1 (configuration not stated)	GPR151 activ 9.9 | GPR151 confirm inactive | GPR119 ag inactive
Cc1nc2sc(C(c3ccc(Br)cc3)N3CCOCC3)c(O)n2n1 (configuration not stated)	none
Cc1nn2c(SCC(=O)N(C)c3ccccc3)nnc2[nH]c1=O	none
Cc1ccc(-c2nc(Cn3ccn4nc(-c5ccc(C)c(C)c5)cc4c3=O)c(C)o2)cc1	none
CCCc1noc(-c2ccc(Br)cc2)n1	none

Screening data as filed in PubChem BioAssay.
